Only a selection was taken, and hits are over-represented in it overall.
Tg IFNy HTS = T. gondii growth inhibition with IFN-gamma, primary screen, cell-based. hit rate 3.8% among 69,000. activity change, negative = inhibition, % (test concentration not listed). Toxoplasma gondii growth in IFN-gamma-treated host cells; hits give low values; in the data active = activity change below about -70%, passing the limit was not always enough;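 also: host cells are HeLa cells infected with Toxoplasma gondii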
Active calls of the source: *.

SMILES	Tg IFNy HTS
O=C(O)c1cccc(-c2ccc3c(c2)OCO3)c1	-74.6*
CCN(C)c1ncc2c(c1C(=O)O)CCN(Cc1cnn(C)c1)C2	3.5
O=C(NCCc1csc(-c2ccc(Cl)cc2)n1)C(=O)Nc1ccc(F)cc1	47.9
C=CCN(Cc1ccc(F)cc1)Cc1ccc(C(C)=O)cc1	7.6
O=C(NC1CCC(n2cnnc2)CC1)c1ccc(-c2ccccc2)[nH]1 (centres undefined)	3.5
C[C@@H]1CCCCO[C@H](CN(C)S(=O)(=O)c2ccccc2)[C@@H](C)CN([C@H](C)CO)C(=O)c2cc(NC(=O)Nc3ccc4c(c3)OCO4)ccc2O1	446.3
CN(C)C(=O)N1CCC2(CC1)CC(=O)N(CC1CCCO1)c1ccccc12 (centres undefined)	-0.7
COCC(=O)NCc1cc(=O)n2c(n1)CN(Cc1cccs1)CCC2	18.5
CC(C)(C)CN1CCNC(=O)C1CC(=O)NCc1cccc(OC(F)(F)F)c1 (centres undefined)	10.4
Cc1[nH]c2ccc(CNC(=O)C3CC(=O)N(Cc4ccccn4)C3)cc2c1C (centres undefined)	4.8
CC1=C(C(=O)NCCN2CCC(Cc3ccccc3)CC2)C2(CCCCC2)OC1=O	-83.9*
CCOc1ccc(C(=O)NC2CCN(S(=O)(=O)c3ccccc3)CC2)cc1	-83.8*
CC(NC(=O)c1ccc2c(c1)OCCO2)c1nnc2n1CCNCC2 (centres undefined)	-4.2
COc1cc(CN2CCC(CNS(C)(=O)=O)C2)cc(OC)c1 (centres undefined)	-3.4
Cc1cccc(S(=O)(=O)N2CC[C@@H]3[C@@H](CO)Nc4ccc(-c5ccccc5F)cc4[C@@H]32)c1	-48.1
O=C1C[C@H]2CC[C@@H](CN1)N2c1ccc(C(=O)N2CCCCC2)cn1	-0.1
CN(Cc1cccnc1)C1CCN(C(=O)c2cnccn2)C(C(=O)O)C1 (centres undefined)	8.1
Oc1ccc(Cl)cc1C1=NC2(CCNCC2)NC(c2ccccc2O)C1 (centres undefined)	-102.2*
O=C(N1CCOCC1)N1CCC2(CC1)NCCn1c(-c3ccc(F)cc3)cnc12	-36.1
COc1cccc(-c2ccc3c(c2)O[C@@H](CN(C)Cc2cccnc2)[C@@H](C)CN([C@H](C)CO)S3(=O)=O)c1	30.3
CC(C)CC(C(=O)NC1CCCC1)N(C(=O)c1ccc(Cl)nc1)c1ccccc1 (centres undefined)	4.0
Fc1cccc(-c2nnn3c2COC(CNCc2nccs2)C3)c1 (centres undefined)	0.3
COc1cc(C(=O)Nc2cc(-c3cccs3)n[nH]c2=O)cc(OC)c1OC	-47.0
CCOc1cccc(C2c3[nH]c4ccccc4c3CCN2C(=O)c2ccc(F)cc2)c1 (centres undefined)	-98.2*
CN1CCOC(CCNC(=O)Cc2ccc3c(c2)NC(=O)CO3)C1 (centres undefined)	6.1
SMILES	Tg IFNy HTS
Cc1oc2ncn3nc(C(C)NC(=O)CCc4ccccc4)nc3c2c1C (centres undefined)	11.5
C[C@@H]1CN([C@@H](C)CO)C(=O)CCCn2nncc2CO[C@H]1CN(C)C(=O)c1ccc(N2CCN(C)CC2)cc1	-87.0*
COc1ccccc1NC(=O)Cn1c(=O)cc(-c2nc(C3CC3)no2)c2ccccc21	-7.9
COc1ccc(S(=O)(=O)Nc2ccc3c(c2)C(=O)N([C@@H](C)CO)C[C@@H](C)[C@@H](CN(C)S(=O)(=O)c2ccc(Cl)cc2)OCCCC[C@@H](C)O3)cc1	-136.7*
O=C(CN1C(=O)CCc2cc(Br)ccc21)Nc1cccc2c1CCCC2	164.0
O=C1OCCN1/N=C/c1ccc([N+](=O)[O-])o1	-19.1
Cc1ccc(-c2nnc(-c3nc(NCc4ccc(F)cc4)c4ccccc4n3)o2)cc1	15.2
COc1nccnc1NS(=O)(=O)c1ccc(NC(=S)NC(=O)c2ccco2)cc1	-9.0
N#Cc1cccc(-c2ccc(C3[C@@H]4CN(C(=O)Cc5ccncc5)C[C@H]3N4)cc2)c1 (some centres undefined)	13.7
CCc1ccc2oc(=O)cc(CN(C)CC(C)N3CCOCC3)c2c1 (centres undefined)	-0.5
Cc1ccc(N2CC3(CCN(C(=O)Nc4ccc(F)cc4)C3)CC2=O)cc1 (centres undefined)	-10.5
CCC(=O)N1CCC2(COCc3c(C)nc(N(C)C)nc32)C1 (centres undefined)	-2.6
CC[C@@]1(O)C(=O)OCc2c1cc1n(c2=O)Cc2cc3cc(O)ccc3nc2-1	-89.6*
O=C([C@@H]1C[C@@H](O)CN1)N1CCc2[nH]nc(-c3cccc4ccccc34)c2C1	15.0
CNC(=O)c1ccc(-c2cc(NCCO)nc3[nH]ccc23)s1	10.4
O=C1Nc2ccccc2C1C1CCN(C(=O)CO)CC1 (centres undefined)	61.2
C=CCc1c(C)nc2ccc(Br)cc2c1Oc1ccccc1	-22.7
O=C(Cn1ncc2c(N3CCN(c4ccccn4)CC3)ncnc21)Nc1ccc(Br)cc1	-15.0
COc1cccc(-c2nc(CSc3nc4c(=O)[nH]cnc4n3-c3ccccc3)c(C)o2)c1OC	-54.0
CSc1nn(-c2c(Cl)cc(C(F)(F)F)cc2Cl)c(N)c1C#N	-100.6*
FC(F)(F)c1cccc(-c2nnc(C3c4ccccc4Oc4ccccc43)o2)c1	-98.9*
CC1(C)CC(=O)c2c(C(F)(F)F)nn(-c3ccc(C(N)=O)c(NC4CCC(O)CC4)c3)c2C1 (centres undefined)	-77.5*
O=C(c1cn(-c2ccccc2)nn1)N1CCNC(c2ccccc2)C1 (centres undefined)	3.5
Cc1ccccc1C(=O)N1CC(C(=O)NCc2cccs2)C2(CCOCC2)C1 (centres undefined)	-4.5
Cc1ccc(-c2nc(CNS(=O)(=O)c3ccc(C)c(C)c3)c(C)o2)cc1	-45.2
SMILES	Tg IFNy HTS
CN(Cc1ncc[nH]1)C(=O)COc1ccc2c(c1)OCO2	-4.9
Cc1ccc(C(=O)N2CCC3(CC(Nc4ncccn4)C3)C2)cn1 (centres undefined)	-2.2
COC(=O)C1=C(C)NC(C)=C([N+](=O)[O-])[C@H]1c1ccccc1C(F)(F)F	-34.5
O=S(=O)(c1ccc(F)cc1)N1C[C@@H]2[C@H](c3ccccc31)[C@@H](CO)N2Cc1ccccc1Cl	-2.9
O=c1c(Cl)c(Oc2ccccc2)cnn1-c1ccccc1	71.6
C[C@H](CO)N1C[C@H](C)[C@@H](CN(C)S(=O)(=O)c2ccc(Cl)cc2)OCCCC[C@H](C)Oc2ccc(NC(=O)Nc3ccc(C(F)(F)F)cc3)cc2C1=O	-66.9
COc1ccc(CCN2C(=O)N(C)C(=O)C23CCN(CCC(C)c2ccc(C)o2)CC3)cc1 (centres undefined)	1.6
CC(C)CCNC(=O)c1cnc(-c2noc3cc(NCC4CC4)ccc23)s1	-47.5
CCN(CC)c1ccc(NC(=S)NC(=O)c2ccc(OC)cc2)cc1	-9.7
COC[C@H]1CN(C)C[C@@]12CCN(C(=O)COc1ccccc1)C2	1.9
N[C@@H]1c2ccccc2C2(CCN(C(=O)c3ccc4[nH]ccc4c3)CC2)[C@H]1O	-4.2
CC(C)N1CCc2c(nc(C(=O)N3CCCC3)n2C)C1	20.8
CCOC(=O)c1cc(-c2nc(-c3ccccc3)cs2)c(C)nc1C(F)(F)F	-36.1

Screening results (PubChem)
